In the library only some 21% were active in any assay of this set; here they are far more common.
ClpP mod – qHTS Assay for Activators of ClpP | purified B. subtilis ClpP, FRET peptide cleavage, 20 min | Potency, µM (series often up to 57.5 µM), for inactives: top-dose activity change, negative = active | hit rate 1.9% among 340,000; active means well fitted falling curve with a large enough effect; inconclusive means small, poorly fitted or top-dose-only effect; inactive means no such curve, though single readings can be large or run the other way; further: potency means the concentration at half of the fitted maximal effect; the source files actives as falling curves though it sought activators and does not explain the sign; nearly all actives have a fitted effect of over 65% in size
Target sequence (P80244 whole entry, looked up): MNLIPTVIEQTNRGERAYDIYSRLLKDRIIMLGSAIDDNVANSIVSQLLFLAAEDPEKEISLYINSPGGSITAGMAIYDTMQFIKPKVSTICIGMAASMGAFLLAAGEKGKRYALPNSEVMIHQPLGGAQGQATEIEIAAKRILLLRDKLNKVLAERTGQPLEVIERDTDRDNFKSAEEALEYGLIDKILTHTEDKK
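ClpP 10 microg/mL final, pH 8 Tris/KCl buffer with BSA, glycerol, Tween-20; compound pinned in; FRET-FV substrate; RT 20 min; Ex320/Em430; ΔFRET vs ADEP 5.8 microM, DMSO, no enzyme.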
DRD3 agonist – D3 dopamine receptor (human) agonism; P35462; AID 652048; max activation, %; D3R DiscoveRx beta-arrestin cells, luminescence, 90 min; hit rate 0.58% among 410,000; in the data active means max activation above about 30%; further: 0% is about no effect
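Cells at 1500/well, incubated overnight, then treated with pinned compounds (dopamine as control) for 90 min at 37 degrees C. DiscoveRx reagent added for 30 - 60 minutes at room temperature; luminescence read.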
TDP1 cell CPT – DT40-hTDP1 cell growth loss with CPT; chicken DT40 Tdp1-/-;hTDP1 cells + 20 nM CPT, ATP luminescence, 48 h; Potency, µM (top dose mostly 46.2 µM), inactives show top-dose activity change, negative = growth inhibition, hits mostly inhibitors; hit rate 12% among 420,000; AID 686979; further: potency means the concentration at half of the fitted maximal effect; on the % scale 0 is the no-effect control and ±100 the full control effect; nearly all actives have a fitted effect of over 55% in size
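Chicken DT40 Tdp1-/- cells complemented with human TDP1, 400 cells/well, exposed to compounds plus 20 nM camptothecin for at least 48 h at 37 C; viability read as ATP content by CellTiter-Glo luminescence.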
DRD3 antagonist – D3 dopamine receptor (human) antagonism; P35462; D3R cells, DiscoveRx beta-arrestin luminescence, antagonist mode; hits give low values; max response, negative = inhibition, %; AID 652054; hit rate 2.5% among 360,000; in the data active means max response below about -50%; inconclusive means no clear call, values can overlap the other calls; further: on the % scale 0 is the no-effect control and ±100 the full control effect
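Cells expressing the human receptor were seeded at 1500 cells/well, incubated overnight at 37 degrees C in 5% CO2, then exposed to library compounds with dopamine controls for 90 minutes at 37 degrees C before luminescent detection.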
IL1B secr inh – inhibitors of inflammasome signaling (IL-1 beta secretion); THP-1 LPS/ATP IL-1B secretion, AlphaLISA, 16 h; hits give low values; hit rate 4.7% among 360,000; activity change, % at 57.5 µM; AID 743279; in the data active means activity change below about -50%; inconclusive means mostly about -30% to -49%; further: on the % scale 0 is the no-effect control and ±100 the full control effect
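THP-1 cells pretreated 1 hr with compounds (up to 57.5 uM final), then stimulated with LPS (250 ng/mL final) plus ATP (1.25 mM final); secreted IL-1B measured by AlphaLISA after 16 hr, decreased signal indicating inhibition.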
DT40 TDP1 no CPT – qHTS for Inhibitors of human tyrosyl-DNA phosphodiesterase 1 (TDP1): qHTS in cells in absence of CPT; AID 686978, 2013; DT40 Tdp1-/- hTDP1 cells, no CPT, ATP luminescence, 48 h; Potency, µM (titrated, usually from 46.2 µM), without a hit: at the highest dose activity change, negative = growth inhibition, actives largely listed as inhibitors; hit rate 15% among 420,000; further: potency means the concentration at half of the fitted maximal effect; on the % scale 0 is the no-effect control and ±100 the full control effect; nearly all actives have a fitted effect of over 55% in size
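Camptothecin absent (DMSO only). Human TDP1-complemented DT40 knockout cells, 400 cells/well, 37 °C for minimum 48 hr; ATP measured via CellTiter-Glo, 30 min dark incubation, luminescence.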
Starred values were filed as active, the others as inactive. Unless noted, the call rests on the fitted dose curve; in most records, active means well fitted inhibition curve with a large enough effect; inconclusive means small, poorly fitted or top-dose-only effect; inactive means flat fitted curve, though single readings scatter.

Screening Cc1nn(Cc2ccccc2)c(C)c1/C=N/NC(=O)CNc1cccc(C(F)(F)F)c1 returned ClpP mod -2.7%, DRD3 agonist -2.9, TDP1 cell CPT -73.3%, DRD3 antagonist 6.2, IL1B secr inh -23.4 and DT40 TDP1 no CPT inconclusive.
Screening Cn1nc(CC(=O)NC2CCCCCCCCCCC2)c2ccccc2c1=O returned ClpP mod 1.5%, DRD3 agonist -6.4, TDP1 cell CPT 18.4µM*, DRD3 antagonist -4.2, IL1B secr inh 18.2 and DT40 TDP1 no CPT 18.4µM*.
For COc1ccccc1NC(=O)Cn1c(=O)oc2ccccc21 the results were ClpP mod -5.4%, DRD3 agonist 12.3, TDP1 cell CPT 2.91µM*, DRD3 antagonist 5.2, IL1B secr inh -2.4 and DT40 TDP1 no CPT 2.91µM*.
For Cc1cc(C)cc(NC(=O)CCn2cnc3ccccc3c2=O)c1 the results were ClpP mod 1.0%, DRD3 agonist 2.0, TDP1 cell CPT -6.9% and DT40 TDP1 no CPT -3.9%.
For COCCCNC(=O)CCN1N=C(c2ccccc2)CCC1=O the results were ClpP mod -1.0%, DRD3 agonist 0.6, TDP1 cell CPT -2.5%, DRD3 antagonist 14.8, IL1B secr inh 0.5 and DT40 TDP1 no CPT 12.1%.
For COc1ccccc1CCNC(=O)Cn1c(=O)oc2ccccc21 the results were ClpP mod -0.1%, DRD3 agonist -0.9, TDP1 cell CPT 20.6µM*, DRD3 antagonist -6.8, IL1B secr inh 3.7 and DT40 TDP1 no CPT inconclusive.
Cc1cc2n(n1)C(c1sccc1C)Nc1ccccc1-2 (stereo not drawn) was read as ClpP mod 17.8µM*, DRD3 agonist 2.3, TDP1 cell CPT 9.7%, DRD3 antagonist 6.4, IL1B secr inh inconclusive and DT40 TDP1 no CPT -29.9%.
For CC(C)c1ccc(OCCCCN2CCCCC2)cc1 the results were DRD3 agonist -20.7, TDP1 cell CPT inconclusive, DRD3 antagonist -88.0*, IL1B secr inh -2.4 and DT40 TDP1 no CPT inconclusive.
For COc1ccc(-c2noc(N3CCC(C(=O)Nc4cccc(OC)c4)CC3)n2)cc1 the results were ClpP mod 0.0%, DRD3 agonist -0.9, TDP1 cell CPT 18.4µM*, DRD3 antagonist 3.8, IL1B secr inh 1.2 and DT40 TDP1 no CPT inconclusive.
For O=C(CSc1ccc(Cl)cc1)Nc1cccc(NC(=O)c2ccco2)c1 the results were ClpP mod 0.4%, DRD3 agonist 1.8, TDP1 cell CPT inconclusive, DRD3 antagonist 16.2, IL1B secr inh -65.8* and DT40 TDP1 no CPT -26.0%.
CC(C)C(=O)Nc1cccc(NC(=O)c2ccc(Cl)cc2Cl)c1 was read as ClpP mod -1.6%, DRD3 agonist -11.3, TDP1 cell CPT -23.0%, DRD3 antagonist -24.3, IL1B secr inh -59.4* and DT40 TDP1 no CPT inconclusive.
`O=C(Cn1c(=O)n(CCC(=O)N2CCCCC2)c(=O)c2sccc21)NCc1ccccc1` gave ClpP mod 0.0%, DRD3 agonist -9.4, TDP1 cell CPT -9.6%, DRD3 antagonist 14.4, IL1B secr inh -11.5 and DT40 TDP1 no CPT 21.2%.
Screening COc1ccc(C2=NS(=O)(=O)N(C)C(C(=O)Nc3ccc4c(c3)OCO4)=C2)cc1 returned ClpP mod -2.2%, DRD3 agonist -9.6, TDP1 cell CPT 16.4µM*, DRD3 antagonist -103.3*, IL1B secr inh -17.0 and DT40 TDP1 no CPT 8.2µM*.
Cc1cc(NC(=O)CSc2nnc(-c3cccc(Cl)c3)o2)no1 was read as ClpP mod -2.3%, DRD3 agonist -6.9, TDP1 cell CPT inconclusive, DRD3 antagonist -5.3, IL1B secr inh 0.0 and DT40 TDP1 no CPT 16.4µM*.
`Cc1ccc(S(=O)(=O)Cn2nnnc2C(c2ccc(F)cc2)N2CCCCC2)cc1` (stereo not drawn) gave ClpP mod 1.3%, DRD3 agonist -6.7, TDP1 cell CPT inconclusive, DRD3 antagonist -5.4, IL1B secr inh -0.6 and DT40 TDP1 no CPT 23.1µM*.

Bioassay records as filed in PubChem.
